The text below walks through data of PubChem BioAssay AID504333 (National Center for Advancing Translational Sciences (NCATS), 2011).

Molecules are shown by their SMILES. In all, about 360,000 compounds went through this assay and about 16,000 (4.4%) were called active. Where a call stands in place of a potency, no number is given. Inconclusive results (about 9%) are left out. Calls follow the shape of the dose curve; as a rule, active = well fitted inhibition curve with a large enough effect; inconclusive = small, poorly fitted or top-dose-only effect; inactive = no such curve, though single readings can be large or run the other way. This excerpt belongs to a sample that is enriched for actives.
Potency is read from the fitted curve at half-maximal effect.

Chain of Bromodomain adjacent to zinc finger domain protein 2B (Homo sapiens) (Q9UIF8 whole entry, looked up, the tested form may be a part): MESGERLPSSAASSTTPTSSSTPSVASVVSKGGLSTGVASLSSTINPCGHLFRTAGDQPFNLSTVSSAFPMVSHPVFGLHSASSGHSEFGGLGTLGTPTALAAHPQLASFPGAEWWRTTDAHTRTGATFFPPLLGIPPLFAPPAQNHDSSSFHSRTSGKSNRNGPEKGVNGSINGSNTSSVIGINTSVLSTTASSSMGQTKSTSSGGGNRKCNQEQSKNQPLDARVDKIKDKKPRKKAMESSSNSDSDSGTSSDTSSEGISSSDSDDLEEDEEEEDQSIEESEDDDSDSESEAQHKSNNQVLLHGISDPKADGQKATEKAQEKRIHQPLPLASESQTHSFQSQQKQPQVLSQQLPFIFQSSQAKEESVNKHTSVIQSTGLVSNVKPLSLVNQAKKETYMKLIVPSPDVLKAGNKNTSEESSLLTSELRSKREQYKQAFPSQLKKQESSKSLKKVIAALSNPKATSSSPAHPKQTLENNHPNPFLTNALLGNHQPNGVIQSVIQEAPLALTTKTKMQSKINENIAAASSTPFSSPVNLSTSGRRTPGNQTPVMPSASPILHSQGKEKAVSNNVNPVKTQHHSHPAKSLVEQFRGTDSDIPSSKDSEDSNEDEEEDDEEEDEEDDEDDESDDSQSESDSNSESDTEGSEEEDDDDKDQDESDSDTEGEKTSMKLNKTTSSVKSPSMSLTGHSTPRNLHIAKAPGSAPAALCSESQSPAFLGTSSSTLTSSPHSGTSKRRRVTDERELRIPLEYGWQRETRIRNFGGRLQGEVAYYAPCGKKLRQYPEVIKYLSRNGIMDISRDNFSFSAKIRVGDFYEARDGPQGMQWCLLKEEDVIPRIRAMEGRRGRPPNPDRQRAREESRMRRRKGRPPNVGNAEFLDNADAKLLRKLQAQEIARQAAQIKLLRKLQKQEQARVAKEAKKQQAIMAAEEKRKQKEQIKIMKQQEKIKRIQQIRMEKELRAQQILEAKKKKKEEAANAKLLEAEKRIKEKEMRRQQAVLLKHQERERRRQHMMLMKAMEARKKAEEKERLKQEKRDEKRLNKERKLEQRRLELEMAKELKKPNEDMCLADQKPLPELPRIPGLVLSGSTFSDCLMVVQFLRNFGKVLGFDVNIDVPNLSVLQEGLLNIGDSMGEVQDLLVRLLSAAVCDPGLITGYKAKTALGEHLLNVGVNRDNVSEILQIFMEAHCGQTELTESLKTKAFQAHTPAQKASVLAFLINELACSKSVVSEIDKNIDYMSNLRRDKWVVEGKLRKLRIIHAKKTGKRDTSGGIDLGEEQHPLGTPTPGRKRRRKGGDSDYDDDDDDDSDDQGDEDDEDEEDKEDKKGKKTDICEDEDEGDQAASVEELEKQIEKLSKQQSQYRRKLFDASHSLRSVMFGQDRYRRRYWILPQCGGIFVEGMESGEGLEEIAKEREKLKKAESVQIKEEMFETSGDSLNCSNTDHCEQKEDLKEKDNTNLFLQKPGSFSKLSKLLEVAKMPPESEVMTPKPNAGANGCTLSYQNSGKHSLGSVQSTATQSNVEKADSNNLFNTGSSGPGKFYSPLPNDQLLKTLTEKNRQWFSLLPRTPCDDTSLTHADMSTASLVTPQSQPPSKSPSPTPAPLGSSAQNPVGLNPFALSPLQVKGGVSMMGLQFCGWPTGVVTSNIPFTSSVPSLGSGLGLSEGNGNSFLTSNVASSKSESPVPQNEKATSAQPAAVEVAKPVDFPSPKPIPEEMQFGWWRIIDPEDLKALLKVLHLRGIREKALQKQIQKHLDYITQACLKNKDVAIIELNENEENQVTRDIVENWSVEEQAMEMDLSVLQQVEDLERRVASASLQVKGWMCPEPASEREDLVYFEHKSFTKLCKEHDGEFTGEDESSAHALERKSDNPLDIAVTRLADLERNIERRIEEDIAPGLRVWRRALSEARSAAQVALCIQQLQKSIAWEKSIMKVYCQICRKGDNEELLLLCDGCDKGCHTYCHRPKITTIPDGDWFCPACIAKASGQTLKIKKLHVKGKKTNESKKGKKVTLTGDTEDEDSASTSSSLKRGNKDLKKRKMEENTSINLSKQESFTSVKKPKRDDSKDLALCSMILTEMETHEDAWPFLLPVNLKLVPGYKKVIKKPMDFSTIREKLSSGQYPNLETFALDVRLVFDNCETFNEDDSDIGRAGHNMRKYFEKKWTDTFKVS

In the assay the target is Bromodomain adjacent to zinc finger domain protein 2B (Homo sapiens) (UniProt Q9UIF8). The experiment in a line: qHTS Assay for Inhibitors of BAZ2B. Also: nearly all actives have a fitted effect of over 60% in size. Particulars: AlphaScreen BAZ2B-H3K14Ac peptide displacement; series mostly up to 114 µM. The source says:
BAZ2B (bromodomain adjacent to zinc finger domain, 2B) belongs to a family of ubiquitously expressed bromodomain containing proteins, which biological function has not yet been elucidated. […] The interaction of BAZ2B with ISWI mediated by the BAZ1 motif has recently been described. […] The protocol is based on the AlphaScreen (PerkinElmer) displacement assay developed by NCGC [5], but uses the peptide ligand Biot-H3K14Ac, a high affinity binding partner for BAZ2B, in an AlphaScreen format. Although AlphaScreen has significant advantages with its utility in a variety of epigenetic target assays, the primary screening data provided in this deposition should be used with caution due to the prevalence of screening artifacts. The top compound concentration tested was 110uM in this assay, which increases number of actives and potential artifacts. An AlphaScreen counterscreen is highly recommended to be run against any putative actives to eliminate non-specific artifacts. Alternatively, one can use other AlphaScreen assays in PubChem to filter out promiscuous hits. Eberharter, A. et al. ACF1 improves the effectiveness of nucleosome mobilization by ISWI through PHD-histone contacts. The EMBO journal 23, 4029-4039. 2004. PMID: 15457208 [2] Jones, M.H. et al. A novel family of bromodomain genes. Genomics 63, 40-45. 2000. PMID: 10662543 [3] Yasgar, et al. Compound Management for Quantitative High-Throughput Screening. JALA. 2008 Apr;13(2):79-89. PMID: 18496600 [4] Inglese, et al. Quantitative high-throughput screening: a titration-based approach that efficiently identifies biological activities in large chemical libraries. Proc Natl Acad Sci. 1;103(31):11473-8. 2006. PMID: 16864780 [5] Quinn et al. A chemiluminescence-based method for identification of histone lysine methyltransferase inhibitors. Mol Biosyst 6(5): 782-8. 2010. PMID: 20567762 [6] Baell,Holloway. New substructure filters for removal of pan assay interference compounds (PAINS) from screening libraries and for their exclusion in bioassays. J Med Chem. 53(7):2719-40. 2010. PMID: 20131845 NIH Molecular Libraries Probe Production Network [MLPCN] NIH Chemical Genomics Center [NCGC] Structural Genomics Consortium (SGC) NIH Grant: 5U54 MH084681-02
To each well of a 1,536w plate, 2ul of BAZ2B protein (final 50nM) and 1ul biotinylated histone peptide acetylated at Lys14 [b-H3(5-23)K14Ac] (final 50nM) were added in 1x PBS buffer, pH 7.4, containing 0.01% Tween-20, using a nanoliter dispenser. Formation of a protein-peptide complex proceeded at room temperature for 30 min. A Kalypsys pin-tool was employed to transfer 23 nL of library compound solution in DMSO to each well. Following a 30 min incubation of the protein-peptide complex with compounds at room temperature, a mixture of 40 ug/mL each streptavidin-coated donor and nickel chelate acceptor AlphaScreen beads (final 10 ug/mL) were added in a 1ul dispense for a final volume of 4ul. A brief centrifugation followed (1000rpm, 1 min) and were then incubated protected from the light for 20 min at room temperature. Plates were read on an EnVision multilabel plate reader using the 1,536 plate HTS AlphaScreen aperture (excitation time 80 ms, measurement time 240 ms).
(Quantitative high-throughput screening tests each substance at several concentrations.)
For the compound `NS(=O)(=O)c1cccc(NC(=O)CN2CCCc3ccccc32)c1`, the Potency entry is “inactive”.
Consider `COc1ccc(-c2cc(=O)c3c(O)cc(O[C@@H]4O[C@H](CO[C@@H]5O[C@@H](C)[C@H](O)[C@@H](O)[C@H]5O)[C@@H](O)[C@H](O)[C@H]4O)cc3o2)cc1O`, for which the Potency result is “inactive”.
Take `Cc1ccc(C(=O)NCCSc2c(C)[nH]c3ccccc23)cc1C`: the Potency entry was “inactive”.
Turning to `N#Cc1nc(-c2cccc3ccccc23)oc1N`, the Potency entry is “inactive”.
With `COC(=O)CN1C(=O)C(O)=C(C(C)=O)C1c1ccc([N+](=O)[O-])cc1` (stereo not drawn) the entry was “inactive”.
For the compound `COc1cccc(CNC(=O)CSc2c3c(nc4cc(Cl)ccc24)CCCC3)c1`, the Potency entry is “inactive”.
With `Cc1cc(/C=C2/NC(=O)NC2=O)c(C)n1-c1cccnc1` the entry was “inactive”; with `COc1cc(OC)cc(C(=O)OCC(=O)Nc2ccc(F)cc2F)c1`, “inactive”.
Regarding `CCN(CC)c1ccc(/C=N/NC(=O)c2cnccn2)c(O)c1`, the Potency entry was “inactive”.
The result for `COc1ccc(-c2noc(CSc3nnc(-c4ccccc4)n3-c3ccc(F)cc3)n2)c(OC)c1` reads “inactive”; that for `N#C/C(=C\c1ccc(O)c(O)c1)C(=O)NCc1ccccc1`, 12.6 µM (active); that for `O=C(O)c1c(CNCc2cccc(F)c2)c2ccccc2n1Cc1ccccc1`, “inactive”.
With `c1ccc(C(c2ccccc2)N2CCN(Cc3nnnn3C3CCCCC3)CC2)cc1` the entry was “inactive”; with `COc1cc(NC(=O)c2cc(C3CC3)nc3c2c(C)nn3-c2ccccc2)cc(OC)c1`, “inactive”; with `Cc1ccc(NC(=O)c2cc3cc(C)ccc3n2C)cc1`, “inactive”.
Regarding `CC(=O)Nc1cccc(NC(=O)CSc2nccn2Cc2ccc(F)cc2)c1`, the Potency entry was “inactive”.
Turning to `Cc1cc(NC(=O)CSc2ncc(C(=O)Nc3ccc(Cl)cc3)c(=O)n2C)no1`, the Potency result is “inactive”.
Regarding `O=C(Cc1ccccc1)n1nc(-c2ccccc2)nc1NCc1ccco1`, the Potency result is “inactive”.
On to `CCOCCCn1c(SCC(=O)Nc2ccc(CC)cc2)nc2ccccc2c1=O`, for which the Potency entry is “inactive”.
For the compound `Cc1ccc(NC(=O)CCCn2c(=O)c3cccn3c3ccccc32)cc1Cl`, the Potency is 50.1 µM (active).
`CCN(CC)C(=O)N(CC)Cc1ccccc1`: the Potency result is “inactive”.
Turning to `Cc1onc(C(=O)NN)c1-c1csc(COc2ccccc2)n1`, the Potency result is “inactive”.
The result for `COc1cc(C(=O)NC(=S)NCc2ccco2)cc(OC)c1OC` reads “inactive”.
With `COc1ccc(C)cc1Nc1nc(-c2c(C)[nH]c3ccccc23)cs1` the figure was 50.1 µM (active).
With `O=S1(=O)CCN(Cc2ccccc2Cl)CC1` the entry was “inactive”; with `CCN(CCCNC(=O)c1ccc2c(c1)NC(=O)CN2C)c1cccc(C)c1`, 50.1 µM (active).
`CCn1c(C(=O)Nc2cc(Cl)ccc2C)cc2sc(Cl)cc21`: the Potency entry is “inactive”.
Take `O=C(O)CCC(=O)NCc1ccc2[nH]c3c(c2c1)CCCC3`: the Potency result was “inactive”.
`O=C(C1CC1)N1CCN=C1SCc1ccc(Cl)cc1`: the Potency result was “inactive”.
In the case of `COc1ccccc1Cn1c(CO)nc2ccccc21`, the Potency entry was “inactive”.
For `CCN(CCCNC(=O)c1cc2cc3cc(OC)ccc3nc2s1)c1ccccc1`, the Potency entry is “inactive”.
Regarding `NC(=O)N/N=C\c1cccs1`, the Potency result was “inactive”.
With `CCOc1ccc(NC(=O)CCC(=O)N2CC(C)Oc3ccc(C)cc32)cc1` (stereo not drawn) the entry was “inactive”; with `CN(c1cccc(NC(=O)Nc2ccc(Cl)cc2)c1)S(C)(=O)=O`, “inactive”; with `Cc1ccc(-c2nc(SCc3ccc(Br)cc3)n3[nH]c(=O)cc3n2)cc1`, 79.4 µM (active).
For `Cc1ccccc1C(=O)Nc1sc2c(c1C(=O)N1CCC(C)CC1)CCCC2`, the Potency entry was “inactive”.
Turning to `CSc1ccc(/C=N/N2CCN(Cc3ccccc3Cl)CC2)cc1`, the Potency was 25.1 µM (active).
`CCC(C)NC(=O)CSC1=Nc2ccccc2C2=NC(CCC(=O)NCc3ccco3)C(=O)N12` (stereo not drawn): the Potency result was “inactive”.
`COc1cccc(-c2nn(-c3ccccc3)cc2/C=C(\C#N)C(=O)NCCCn2ccnc2)c1`: the Potency was 50.1 µM (active).
Consider `O=C(NCCCc1ccccc1)C(=O)c1c[nH]c2ccccc12`, for which the Potency entry is “inactive”.
With `Cc1oc2c(C)c3oc(=O)c(CC(=O)N[C@@H](CC(C)C)C(=O)N[C@@H](Cc4ccccc4)C(=O)O)c(C)c3cc2c1C` the figure was 35.5 µM (active).
Regarding `Cc1ccc2cccc(NC(=O)c3cccc4ccccc34)c2n1`, the Potency result was “inactive”.
The result for `COc1cc2c(cc1OC)C(c1ccccc1Br)NC(=O)C2` (stereo not drawn) reads “inactive”.
With `CCc1ccc(NC(=O)CN2C(=O)C(c3ccccc3)=NC23CCCCCC3)cc1` the entry was “inactive”; with `Cc1ccc(NC(=O)c2oc3ccc(S(=O)(=O)N4CCCCC4)cc3c2C)cc1Cl`, “inactive”.
Regarding `Cc1cccnc1NC(=O)c1cccc(S(=O)(=O)N2CCN(c3ccc(F)cc3)CC2)c1`, the Potency result is “inactive”.
For `COc1cc(C(=O)NCC(c2ccc(Cl)cc2)N2CCOCC2)cc(OC)c1OC` (stereo not drawn), the Potency entry was “inactive”.
`S=c1[nH]nc(-c2ccncc2)n1/N=C/c1ccccc1Cl`: the Potency result is “inactive”.
In the case of `Cc1ccc(CCCOC(=O)C[N+]2(C)CCCCC2)cc1`, the Potency result was “inactive”.
In the case of `Cc1cc(-c2csc(N)n2)c(C)n1-c1ccccc1`, the Potency is 44.7 µM (active).
With `COc1cccc(NC(=O)CSC2=Nc3ccccc3C3=NC(CC(=O)NC4CCCCC4)C(=O)N23)c1` (stereo not drawn), the Potency entry is “inactive”.
With `CC(C)(C)OC(=O)N1CCC(c2c(C(=O)N3CCc4ccccc4C3)cnn2-c2ccc(F)cc2)CC1` the entry was “inactive”.
With `CCN(CC)S(=O)(=O)c1ccc2c(c1)N(CC(=O)NCc1ccccc1)C(=O)CS2`, the Potency entry was “inactive”.
Regarding `COc1ccc(S(=O)(=O)Nc2cc3c(C(=O)OC(C)C)c(C)oc3c3ccccc23)cc1`, the Potency entry is “inactive”.
As to `CC1(C(=O)NCCc2c[nH]c3ccccc23)C=CC2(CCCCC2)N1C(=O)c1ccccc1` (stereo not drawn), the Potency result is “inactive”.
For `O=C(NCc1ccccc1)c1cccc(NC(=O)N2CCSc3ncccc32)c1`, the Potency result was “inactive”.
As for `Cn1c(C(=O)Nc2cccc(C(F)(F)F)c2)cc2c(=O)n3ccccc3nc21`, the Potency entry was “inactive”.
With `COc1ccc(S(=O)(=O)/N=C2\C=C(NS(=O)(=O)c3ccccc3)C(=O)c3ccccc32)cc1` the figure was 10 µM (active); with `COC(=O)[C@H]1[C@H]2C[C@H]3c4[nH]c5ccccc5c4CCN3C[C@@H]2CC[C@@H]1O`, “inactive”; with `N#Cc1nc(COc2ccc(Cl)cc2)oc1N1CCCC1`, 39.8 µM (active).
Take `COc1cccc(Cn2c(SCc3ccc(C(=O)N4CCC(C)CC4)cc3)nc3ccncc32)c1`: the Potency is 22.4 µM (active).
As to `COC(=O)c1cnc(Nc2cc(C)ccc2OC)c2ccccc12`, the Potency entry was “inactive”.
`COc1ccccc1-c1ccnc2[nH]n(-c3ccccc3)c(=O)c12`: the Potency entry is “inactive”.
With `CCCn1c(NCc2ccc(N(CC)CC)cc2)nc2ccccc21` the figure was 39.8 µM (active).
As for `Cc1cccc(N=Nc2c(O)[nH]c3ccc(F)cc23)c1`, the Potency result was “inactive”.
Consider `CCOCCc1nn2c(=O)cc(COC(=O)CNC(=O)c3ccc(C(C)(C)C)cc3)nc2s1`, for which the Potency entry was “inactive”.
Consider `CN(Cc1ccccc1)c1ccc(-c2nc(-c3ccccc3)no2)cc1[N+](=O)[O-]`, for which the Potency result was “inactive”.
Take `Oc1ccc(N=Cc2sc3ccccc3c2Cl)cc1`: the Potency is 31.6 µM (active).
